Assay outcomes from PubChem BioAssay.
An excerpt weighted towards active compounds, which were near 2.8% of everything screened.
PI5P4K alpha inh = qHTS for Inhibitors of phosphatidylinositol 5-phosphate 4-kinase (PI5P4K). Phosphatidylinositol 5-phosphate 4-kinase type-2 alpha (Homo sapiens), P48426. PI5P4Kalpha enzyme, ADP-Glo luminescence, 60 min; stronger effect = lower value. max response, %. 330,000 tested, 1.2% active; active = max response of -50% or lower; inconclusive = between -30% and -50%; inactive = -30% or higher; also: value at the top dose of about 77 µM; % is scaled to controls: 0 for no effect and ±100 for the full control effect
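ADP-Glo luminescence end-point read after a 60 min room-temperature kinase reaction of PI5P4Kalpha plus substrate, initiated with ATP at 5 microM final. Buffer: 0.038 M HEPES pH 7.4, EGTA, 0.1% CHAPS, 5% DMSO.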
POLB inh = qHTS Assay for Inhibitors of DNA Polymerase Beta; AID 485314, 2010; Potency, µM (doses to about 114 µM), for inactives: at the top dose activity change, negative = inhibition, actives largely listed as inhibitors; Pol beta primer extension/strand displacement, fluorescence kinetic; 340,000 tested, 1.3% active; P06746; also: potency is read from the fitted curve at half-maximal effect; % is scaled to controls: 0 for no effect and ±100 for the full control effect
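Pol beta (10 nM) and compounds were preincubated 15 min at room temperature, then 50 nM substrate (final) started primer extension/strand displacement. Reads were taken at 0 and 10 min; concentration-response data were fitted to a four-parameter Hill equation.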
Pol iota inh = qHTS for Inhibitors of Polymerase Iota; Pol iota fluorescent replication assay, 10 min; 390,000 tested, 1% active; DNA polymerase iota (Homo sapiens), Q9UNA4; Potency, µM (titrated, usually from 115 µM), for the others: at the top dose activity, negative = inhibition, actives largely listed as inhibitors; also: potency is read from the fitted curve at half-maximal effect
Target sequence (Q9UNA4 whole entry, looked up): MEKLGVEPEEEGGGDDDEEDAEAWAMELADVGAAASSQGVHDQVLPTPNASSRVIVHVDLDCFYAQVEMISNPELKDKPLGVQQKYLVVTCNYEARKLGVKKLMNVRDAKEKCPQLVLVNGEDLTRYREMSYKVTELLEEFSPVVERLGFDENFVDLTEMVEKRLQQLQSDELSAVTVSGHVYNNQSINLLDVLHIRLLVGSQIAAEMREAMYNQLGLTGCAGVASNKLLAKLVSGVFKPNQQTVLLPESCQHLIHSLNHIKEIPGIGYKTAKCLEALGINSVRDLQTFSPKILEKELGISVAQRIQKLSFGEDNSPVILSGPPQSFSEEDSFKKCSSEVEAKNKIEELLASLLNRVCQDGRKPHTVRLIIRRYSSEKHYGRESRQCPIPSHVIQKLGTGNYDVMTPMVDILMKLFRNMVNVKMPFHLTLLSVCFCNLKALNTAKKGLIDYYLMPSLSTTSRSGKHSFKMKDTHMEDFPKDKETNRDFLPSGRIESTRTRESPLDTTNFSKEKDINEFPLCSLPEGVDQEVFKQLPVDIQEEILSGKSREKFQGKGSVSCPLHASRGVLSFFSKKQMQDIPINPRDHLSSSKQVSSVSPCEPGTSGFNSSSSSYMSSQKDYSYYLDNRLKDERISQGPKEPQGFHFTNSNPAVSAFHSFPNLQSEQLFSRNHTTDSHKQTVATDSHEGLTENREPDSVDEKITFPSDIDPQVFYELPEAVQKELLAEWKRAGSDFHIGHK
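Fluorescent replication assay read twice, at 0 min and 10 min after adding 50 nM (final) substrate. Enzyme (10 nM) and compounds were first incubated 15 min at room temperature; enzyme-free buffer wells were negative controls.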
Pol eta inh-1 = qHTS for Inhibitors of Polymerase Eta; DNA polymerase eta (Homo sapiens), Q9Y253; recombinant Pol eta, fluorescent DNA replication assay; Potency, µM (doses to about 114 µM), without a hit: at the highest dose activity change, negative = inhibition, actives largely listed as inhibitors; 390,000 tested, 1.2% active; AID 588591, 2011; also: potency is read from the fitted curve at half-maximal effect; % is scaled to controls: 0 for no effect and ±100 for the full control effect
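Pol eta at 10 nM preincubated with compounds 15 min at room temperature; reaction started with fluorescent substrate (50 nM final) and read kinetically at 0 and 10 min.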
FEN1 inh = qHTS Assay for the Inhibitors of Human Flap endonuclease 1 (FEN1) | P39748 | Recombinant FEN1 flap cleavage, fluorescence, 15 min | Potency, µM (titrated, usually from 114 µM), for the others: top-dose activity change, negative = inhibition, actives largely listed as inhibitors | 390,000 tested, 0.35% active | AID 588795, 2011; also: potency is read from the fitted curve at half-maximal effect; % is scaled to controls: 0 for no effect and ±100 for the full control effect; nearly all actives have a fitted effect of over 65% in size
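FEN1 at 10 nM preincubated with compounds 15 min at room temperature, then flap DNA substrate added at 50 nM final. Signal read at 0 and 15 min; concentration-response fitted with four-parameter Hill equation.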
Pol kappa inh-1 = qHTS for Inhibitors of Polymerase Kappa; 400,000 tested, 0.53% active; Potency, µM (top dose mostly 107 µM), for the others: at the highest dose activity, negative = inhibition, usual class: inhibitors; AID 588579, 2011; purified Pol kappa, fluorescent DNA synthesis assay, 10 min; also: potency is read from the fitted curve at half-maximal effect; % is scaled to controls: 0 for no effect and ±100 for the full control effect
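Readout: fluorescence, taken kinetically at 0 and 10 min. Conditions: 10 nM Pol kappa, 15 min RT compound preincubation, 50 nM substrate final. Controls: enzyme-free buffer wells.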
TbPGK inh = qHTS for inhibitors of Phosphogylcerate Kinase: Hit Validation Screen. TbPGK coupled GAPDH assay, Kinase-Glo luminescence. Potency, µM (titrated, usually from 57.5 µM), for inactives: at the highest dose activity change, negative = inhibition, most hits filed as inhibitors. AID 686980, 2013. shares compounds with Pol kappa inh-1. 500 tested, 79% active; also: potency is read from the fitted curve at half-maximal effect; % is scaled to controls: 0 for no effect and ±100 for the full control effect; nearly all actives have a fitted effect of over 65% in size
POLI cherry-pick = qHTS for Inhibitors of Polymerase Iota: Confirmatory Assay for Cherry-picked Compounds | shares compounds with Pol kappa inh-1 | Pol iota primer extension, TAMRA/BHQ fluorescence | Potency, µM, usual class: inhibitors | 1,500 tested, 77% active | AID 720496, 2013; also: potency is read from the fitted curve at half-maximal effect
Pol kappa inh-2 = qHTS for Inhibitors of Polymerase Kappa: Confirmatory Assay for Cherry-picked Compounds; Potency, µM, usual class: inhibitors; purified Pol-kappa, fluorescent strand-displacement substrate; shares compounds with Pol eta inh-1; 920 tested, 76% active; AID 720501, 2013; also: potency is read from the fitted curve at half-maximal effect
Pol eta inh-2 = qHTS for Inhibitors of Polymerase Eta: Confirmatory Assay for Cherry-picked Compounds | Pol eta primer extension, TAMRA/BHQ fluorescence, 10 min | shares compounds with Pol eta inh-1 | AID 720502, 2013 | 2,600 tested, 64% active | Potency, µM, most hits filed as inhibitors; also: potency is read from the fitted curve at half-maximal effect
* = called active by the depositor; ? = inconclusive; · = no result shown; [ ] = remark or other dose. Unless noted, calls follow the shape of the dose curve; as a rule, active = well fitted curve in the direction sought with a large enough effect; inconclusive = small, poorly fitted or top-dose-only effect, or another doubt; inactive = no such curve, though single readings can be large; an effect the other way counts as inactive or inconclusive.

SMILES	PI5P4K alpha inh	POLB inh	Pol iota inh	Pol eta inh-1	FEN1 inh	Pol kappa inh-1	POLI cherry-pick	Pol eta inh-2	others
O=C(O)c1ccc(-c2ccc(/C=C3\NC(=O)N(Cc4ccc(Cl)cc4)C3=O)o2)cc1	-5	-3%	28µM*	22µM*	-2%	?	38*	27*
O=C(CN(Cc1ccc(Cl)cc1)C(=O)c1csnn1)NCc1ccccc1	1	41%	23%	-5%	-4%	-10%	·	·
O=C(O)c1ccccc1NS(=O)(=O)c1ccc(NNC(=S)Nc2ccc(OC(F)F)cc2)c([N+](=O)[O-])c1	-82*	89µM*	?	25µM*	?	?	75*	76*
O=C(c1c[nH]c2ccc(S(=O)(=O)Nc3ccccc3F)cc2c1=O)N1CCCCCC1	·	17%	?	0%	-12%	-15%	·	·
CNC(=S)NCCCCc1cnc[nH]1	·	·	·	·	·	8%[60.1 µM]	·	·
COC(=O)c1ccc(COc2ccccc2/C=C/C(=O)c2ccc(OCC(=O)O)cc2)cc1	3	50µM*	?	22µM*	?	-8%	47*	48*
CC1=NN(c2ccc(C(=O)O)cc2)C(=O)/C1=C/c1ccc(-c2ccccc2F)o1	·	-1%	·	·	·	·	·	·
Cc1ccc(/C=C/C(=O)NCc2ccccn2)o1	-64*	18µM*	16µM*	3.2µM*	-26%	45µM*	19*	27*	Pol kappa inh-2=15*
O=c1cc(-c2ccc(O)cc2)oc2c(O)c(O)c(O)c(O)c12	-15	2.2µM*	10µM*	1.6µM*	20µM*	10µM*	7.5*	5.4*	TbPGK inh=0.92µM*;Pol kappa inh-2=4.7*
COc1ccc(N2CC(NC(=O)CCc3ccccc3)CC2=O)cc1OC (stereo unspecified)	·	-20%	26%	-25%	-5%	-6%[60.1 µM]	·	·
O=C1C2C3C=CC(C3)C2C(=O)N1c1ccncc1 (stereo unspecified)	2	10%	10%	-6%	6%	-11%	·	·
Cc1ccc(C(=O)O)cc1-c1ccc(/C=C2\SC(=O)N(CC(=O)Nc3ccccc3)C2=O)o1	-56*	?	?	18µM*	50µM*	?	42*	48*
COc1ccc(S(=O)(=O)N2CCN(C(=O)/C=C/c3ccco3)CC2)cc1	?	·	22µM*	50µM*	4%	?	67*	76*	Pol kappa inh-2=67*
COc1cc2c(cc1NC(=O)CSc1nc3ccccc3[nH]1)oc1ccccc12	·	5%	45µM*	50µM*	-7%	?	42*	43*
O=C(COC(=O)CNS(=O)(=O)c1ccc2ccccc2c1)Nc1ccccc1Sc1ccccc1	-3	24%	3%	-21%	?	-17%	·	·
OCCCc1cn(-c2ccccc2)c2ccccc12	19	1%	40%	-26%	-5%	-12%	·	·
COc1ccc(C(=O)N/N=C/c2ccc(OC)c(COc3c(F)c(F)cc(F)c3F)c2)cc1	-5	50µM*	45µM*	?	-25%	-16%	?	·	Pol kappa inh-2=?
C=C(C)C(=O)Nc1cccc(C2=NOC3(C2)C[C@@H](C(N)=O)N(C(=O)c2cc([N+](=O)[O-])cc([N+](=O)[O-])c2C)C3)c1 (stereo partly specified)	-4	20µM*	?	13µM*	1%	50µM*	?	19*	TbPGK inh=?
COc1ccc(CCNC(=O)CC2SC(N)=NC2=O)cc1OC (stereo unspecified)	2	-1%	46%	-17%	-2%	2%	·	·
COc1cc(/C=N/NC(=O)c2ccccc2O)ccc1OCC(=O)Nc1ccccc1	-3	6.3µM*	28µM*	50µM*	?	50µM*	42*	?	Pol kappa inh-2=17*
Cc1ccc(NC(=O)CSc2nnc3c(n2)[nH]c2ccccc23)cc1	-2	11%	26%	-17%	11%	-6%	·	·
CCn1c(SC(C)C(=O)O)nc2sc3c(c2c1=O)CCC3 (stereo unspecified)	?	8.9µM*	?	3.5µM*	-19%	25µM*	75*	24*
CCCN(CC(=O)NC(=O)NCc1ccccc1)CC(=O)Nc1ccc(F)c(F)c1F	33	·	·	-4%	·	·	·	·
CCOC(=O)/C(=C\c1ccc(N2CCC(c3ccccc3)=N2)cc1)C(C)=O	16	·	-11%	?	-7%	-5%	·	?
O=C(CSc1nc2scc(-c3ccco3)c2c(=O)n1-c1ccccc1)N1CCOCC1	·	16%	-2%[58.9 µM]	-10%	-16%	-13%	·	·
SMILES	PI5P4K alpha inh	POLB inh	Pol iota inh	Pol eta inh-1	FEN1 inh	Pol kappa inh-1	POLI cherry-pick	Pol eta inh-2	others
COc1cc(Cl)c(C)cc1NC(=O)c1cn(C2CCCC2)c(=O)c2c1c1ccccc1n2C	·	39%	11%	-12%	-12%	-1%	·	·
Cc1ccc(NC(=O)CSc2nnc(-c3nnn(-c4ccc(F)cc4)c3C)o2)cc1Br	·	?	-29%	-8%	2%	-9%	·	·
O=C(O)c1cccc(N2C(=O)/C(=C/c3ccc(SCc4ccc(Cl)cc4)o3)SC2=S)c1	-73*	3.2µM*	?	7.9µM*	?	79µM*	34*	19*	TbPGK inh=33µM*;Pol kappa inh-2=3.4*
Cc1ccc(NC(=O)CN2C(=O)S/C(=C/c3ccc(O)c([N+](=O)[O-])c3)C2=O)cc1C	-58*	89µM*	20µM*	45µM*	?	50µM*	34*	?	Pol kappa inh-2=60*
O=c1c(C(c2ccc(O)cc2)c2c(O)nc3n(c2=O)CCCS3)c(O)nc2n1CCCS2	?	-5%	?	13µM*	8%	?	?	76*
CCC(Sc1nc2ccsc2c(=O)n1Cc1ccc(C(=O)O)cc1)C(=O)Nc1cc(Cl)ccc1C (stereo unspecified)	1	·	·	?	·	·	67*	·	Pol kappa inh-2=67*
